This is a sample that favours compounds with a hit; in the whole collection about 2.9% have one here.
PLC-beta3 inh: PLC-beta3 (human) inhibition, primary screen; Q01970; Purified PLC-beta3, fluorogenic substrate, fluorescence; inhibition, % at 12.2 µM; hit rate 0.18% among 370,000; AID 720704; in the data active = inhibition above about 11%;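 note: 0% = median of compound wells on plate and 100% = full blocker control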
ADAM17 inh: inhibitors of human ADAM17; P78536; recombinant ADAM17, EDANS/DABCYL FRET peptide cleavage; inhibition, % at 6.95 µM; hit rate 0.83% among 370,000;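 active = inhibition above the mean of compounds lying between control limits plus 3 SD, set per campaign, cut at about 8.5% in these data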;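 note: 0% = DMSO-only wells as the low control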
KLK7 zymogen act: activates the human kallikrein-7 zymogen; P49862; activation, % at 7 µM; purified proKLK7, EDANS-DABCYL substrate fluorescence; 100% is mature enzyme control, 0% vehicle; hit rate 0.9% among 370,000;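 active = activation above the mean of all tested compounds plus 3 SD, computed per campaign excluding outliers beyond control limits, cut at about 13% in these data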
PLC-gamma1 inh: PLC-gamma1 (human) inhibition, primary screen. P19174. purified PLC-gamma1, fluorogenic substrate, fluorescence. inhibition, % at 12.2 µM. hit rate 0.84% among 370,000; in the data active = inhibition above about 9.5%
Target sequence (P19174 whole entry, looked up): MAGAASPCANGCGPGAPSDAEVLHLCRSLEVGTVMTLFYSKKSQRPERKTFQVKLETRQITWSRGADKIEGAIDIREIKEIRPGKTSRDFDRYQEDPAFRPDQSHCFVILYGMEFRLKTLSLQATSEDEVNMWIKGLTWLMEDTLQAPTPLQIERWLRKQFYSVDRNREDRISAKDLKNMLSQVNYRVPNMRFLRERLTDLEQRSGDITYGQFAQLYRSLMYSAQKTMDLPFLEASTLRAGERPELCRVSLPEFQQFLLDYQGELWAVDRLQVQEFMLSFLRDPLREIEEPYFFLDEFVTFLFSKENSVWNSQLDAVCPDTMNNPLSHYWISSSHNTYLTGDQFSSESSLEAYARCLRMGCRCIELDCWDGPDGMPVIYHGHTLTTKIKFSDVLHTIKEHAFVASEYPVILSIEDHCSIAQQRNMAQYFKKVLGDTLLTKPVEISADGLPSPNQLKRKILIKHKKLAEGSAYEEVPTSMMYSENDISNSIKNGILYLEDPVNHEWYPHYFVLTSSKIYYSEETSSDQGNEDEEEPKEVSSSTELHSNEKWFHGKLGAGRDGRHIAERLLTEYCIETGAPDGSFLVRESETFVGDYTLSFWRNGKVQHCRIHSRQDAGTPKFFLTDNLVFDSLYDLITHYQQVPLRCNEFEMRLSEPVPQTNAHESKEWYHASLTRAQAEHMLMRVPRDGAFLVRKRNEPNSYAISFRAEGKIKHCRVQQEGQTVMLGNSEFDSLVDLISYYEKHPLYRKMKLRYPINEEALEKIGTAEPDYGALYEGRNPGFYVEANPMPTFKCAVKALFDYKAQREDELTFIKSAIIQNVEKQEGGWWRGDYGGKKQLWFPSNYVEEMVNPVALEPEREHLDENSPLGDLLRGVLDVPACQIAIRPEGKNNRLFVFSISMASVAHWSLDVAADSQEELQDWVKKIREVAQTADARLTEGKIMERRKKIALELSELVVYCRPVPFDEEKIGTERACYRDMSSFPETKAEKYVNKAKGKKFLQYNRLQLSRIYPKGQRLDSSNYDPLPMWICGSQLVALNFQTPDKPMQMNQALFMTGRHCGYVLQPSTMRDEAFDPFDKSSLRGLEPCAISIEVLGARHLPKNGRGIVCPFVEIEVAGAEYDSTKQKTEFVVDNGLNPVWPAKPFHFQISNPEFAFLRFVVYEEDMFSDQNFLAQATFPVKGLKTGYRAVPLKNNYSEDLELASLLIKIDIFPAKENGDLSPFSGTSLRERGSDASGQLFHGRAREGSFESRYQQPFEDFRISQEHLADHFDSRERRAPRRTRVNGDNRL
ADAM10 inh: inhibitors of human ADAM10; inhibition, % at 7 µM; hit rate 0.62% among 370,000; O14672; recombinant ADAM10, EDANS/DABCYL FRET peptide cleavage, 3 h;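 active = inhibition above a per-campaign cutoff equal to the mean of compounds falling between control-based bounds plus 3 SD, cut at about 20% in these data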;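 note: 0% = DMSO wells while the 100% control is not disclosed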
proKLK7 act conf: confirmation of human kallikrein-7 zymogen activators | shares compounds with KLK7 zymogen act | purified proKLK7, EDANS-DABCYL substrate fluorescence; scaled: vehicle 0, mature enzyme 100 | activation, % at 7 µM | hit rate 68% among 3,200;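 active = activation, as change over the incubation, above the mean of all tested compounds plus 3 SD, cut at about 13% in these data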
EDANS interfere: optically interferes with EDANS-DABCYL signal, flagging KLK7 hits | shares compounds with KLK7 zymogen act | EDANS-DABCYL substrate fluorescence interference, no enzyme, 4 h; solvent 0%, active enzyme control 100% | activation, % at 7 µM | hit rate 80% among 3,200 | AID 686952;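 active = activation above the all-compound mean plus 3 SD, ignoring values outside control-based bounds, cut at about 4.8% in these data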;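 note: value is the 4 h activation minus the activation read at time zero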
K7 EDANS ctr: EDANS fluorescence interference in dose response, no enzyme; shares compounds with KLK7 zymogen act; EDANS-DABCYL peptide fluorescence interference; EC50, µM; hit rate 20% among 250;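 active = compounds that raise the fluorescence signal in this interference counterscreen, with EC50 at or below 10 µM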;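 note: intact quenched peptide substrate alone read at 355 nm excitation and 520 nm emission; signal is fluorescence gain from T0 to T4 after four hours at room temperature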
Numbers without * were called inactive; i = inactive; . = no result given; ! = a repeat was not active.

SMILES	PLC-beta3 inh	ADAM17 inh	KLK7 zymogen act	PLC-gamma1 inh	ADAM10 inh	proKLK7 act conf	EDANS interfere	others
Cc1cc(C)c(NC(=S)N(Cc2cccnc2)Cc2ccco2)c(C)c1	3	3	-1	1	-2	.	.
COc1ccc(NC(=O)c2sc3nc(-c4cccnc4)ccc3c2N)cc1OC	i	-2	56*	-317	-1	15*	16*
O=C(Cc1ccccc1[N+](=O)[O-])OCN1C(=O)c2ccccc2C1=O	-5	-1	0	0	-6	.	.
COc1ccc(OCCCN2CCC(C(O)(c3ccccc3)c3ccccc3)CC2)cc1	4	0	0	5	3	.	.
Cc1cc(=O)oc2cc(OC(=O)c3ccccc3)ccc12	-364	-297	117*	-308	i	519*	377*
CCOC(=O)Nc1cccc(OCC(=O)Nc2ccc(OC)cc2OC)c1	-2	-5	0	-1	-9	.	.
Cc1cc(NC(=O)COC(=O)c2cccc(S(=O)(=O)N3CCOCC3)c2)no1	4	-1	0	4	2	.	.
COc1ccc(C(=O)/C=C/c2ccc(O)cc2)cc1	-89	-20	18*	-73	-105	4	5.5*
COc1cccc(C(=O)NCCS(=O)(=O)NCc2cccnc2)c1	-5	-5	0	-2	-2	.	.
CC(C)(C)c1ccc(OC(=O)Nc2ccc(O)c(C(=O)O)c2)cc1	-129	-64	13*	-93	-135	14*	12*
COc1ccccc1CNC(=O)C(CC(C)C)NC(=O)C1CCC(C)CC1 (stereo not given)	4	-5	0	2	-10	.	.
CCN1CCCC1CN=Cc1c(O)n(-c2ccccc2)c(=O)c2ccccc12 (stereo not given)	-225	-69	16*	-170	-279	16*	18*
CC(O)(c1ccccc1)c1nc(-c2ccc(Cl)cc2)cs1 (stereo not given)	2	-1	4	2	11	.	.
COc1cc(CNCCO)cc(Cl)c1OCc1ccccc1Cl	1	-1	0	3	-5	.	.
Cn1c(CNC(=O)CCNC(=O)c2ccc(Br)cc2)cc(=O)n(C)c1=O	-52	-2	0	0	-4	.	.
CC(C)Cn1c(N)c(C(=O)COC(=O)c2nccnc2N)c(=O)n(C)c1=O	-461	i	13*	-337	i	4	1
CCN(CC)CCCNC(=O)C1CCN(C(=O)c2oc3cc4sc(N(C)C)nc4cc3c2C)CC1	i	-52	13*	-319	-149	12	9.0*
Cc1ccc(CN2C(=O)c3ccccc3NC2c2ccccn2)cc1 (stereo not given)	-209	-212	4	-171	i	.	.
CC(C)C[C@H](NC(=O)C1(c2ccccc2)CCN(C(=O)[C@H]2CSCN2C(=O)OC(C)(C)C)CC1)C(=O)O	-2	-3	0	-3	-12	.	.
CCOC(=O)c1sc(NC(=O)c2ccccc2)cc1C	-57	-112	16*	-41	-332	-1	-1
Cc1cc(C)c2c(N)c(C(=O)NN3CC(=O)N(c4ccccc4)CC3=O)sc2n1	i	-288	109*	i	i	32*	38*
Cc1oc2c(CN3CCOCC3)c(O)ccc2c(=O)c1-c1ccc(Cl)cc1	i	-253	49*	-373	i	7	6.1*
Cc1cc(=O)oc2n[nH]c(-c3ccccc3)c12	-25	-22	1	-22	-86	.	.
CCN(CCCn1c(=S)[nH]c2ccc(N3CCOCC3)cc2c1=O)c1ccccc1	-345	-8	-20	-220	-21	.	.
COc1ccc(N(CC(=O)Nc2ccc(C)cn2)S(=O)(=O)c2c(C)noc2C)cc1	1	1	16*	-2	6	1	0
SMILES	PLC-beta3 inh	ADAM17 inh	KLK7 zymogen act	PLC-gamma1 inh	ADAM10 inh	proKLK7 act conf	EDANS interfere	others
CCCCC1C2C(=O)N(c3ccc(C)cc3)C(=O)C2ON1c1ccccc1 (stereo not given)	-8	-4	15*	-3	1	36*	34*
CCOc1ccc2nc(SCC(=O)NCc3ccccc3)[nH]c2c1	-1	2	0	3	7	.	.
CCOC(=O)c1cn[nH]c1C(F)(F)F	-5	0	0	1	-4	.	.
Cc1ccccc1N1C(=O)CC(N(O)c2ccccc2)C1=O (stereo not given)	-2	4	363*	4	-5	317*	330*
CC1CC(Nc2cccc(O)c2)=CC(=O)O1 (stereo not given)	i	-204	13*	-458	i	1	0
COc1ccc(CN2C(=O)Cc3c2nc(N)c2c(N)nc(N4CCOCC4)c(C#N)c32)cc1	-136	-108	55*	-86	-337	-48	-49
COCCNC(=O)C1CCCN(C(=O)c2oc3ccccc3c2C)CC1 (stereo not given)	1	-2	3	-2	-2	.	.
COc1ccc(OC)c(NC(=O)[C@H]2CC=CC[C@H]2C(=O)O)c1	1	1	0	3	11	.	.
O=C(NCCO)c1ccc(-c2cnc3cccnn23)cc1	i	i	48*	i	i	63*	78*
COc1ccc(C2Nc3ccccc3C(=O)N2Cc2ccccc2)cc1OC (stereo not given)	-491	-401	-1	-339	i	.	.
CC1CN(S(=O)(=O)c2cccc(C(F)(F)F)c2)C(C)N1C(=O)N1CCOCC1 (stereo not given)	-4	0	1	-1	-2	.	.
CCOc1ccccc1Oc1coc2cc(OC(=O)c3ccco3)ccc2c1=O	i	-182	96*	i	i	264*	235*
C[n+]1c2cc(N)ccc2cc2ccc(N)cc21	i	-23	34*!	i	-80	56*	59*
Cc1ccc(CN2CCSc3ccc(C(=O)NCc4cccnc4)cc32)cc1	i	i	-35	i	i	.	.
Cc1ccc(-n2nc(C)c3c2NC2=C(C(=O)CC(C)(C)C2)C3c2ccccc2OCC(=O)O)cc1 (stereo not given)	i	-243	44*	i	i	33*	35*
COc1cccc(Nc2nc(CN)cs2)n1	-12	-5	0	-2	-30	.	.
COC(=O)C1Cc2c([nH]c3ccccc23)CN1 (stereo not given)	-117	-60	19*	-88	-259	11	8.9*
CNC(=O)CSCc1cnn(-c2ccccc2)c1-n1cccc1	3	0	-1	3	-8	.	.
CS(=O)(=O)NN1C(=O)c2ccccc2NC1c1ccccc1F (stereo not given)	-470	-213	35*	-349	i	4	8.2*
CC(C)=CCC/C(C)=C/CN(CC(C)O)CC(C)O (stereo not given)	5	-4	0	3	10	.	.
